Results taken from PubChem BioAssay (NCATS).
Results filed as inconclusive are left out. Where a call stands in place of a potency, no number is given. The source made the active and inactive calls. Calls follow the shape of the dose curve; as a rule, active = well fitted inhibition curve with a large enough effect; inconclusive = small, poorly fitted or top-dose-only effect; inactive = no such curve, though single readings can be large or run the other way. Numbered stars: 1 amine (or outer) side, 2 acyl side, 3 side chain; on linkers, the order of the positions; unused ones are H or OH. Square brackets hold non-standard residues; d marks the D form. Peptide text beside a SMILES is read from it. X10 = O=C(C(CC(O)CO)O[*:1])[*:2]; NMeV = CN[CH](C(=O)O)C(C)C; NMeA = CN[CH](C)C(=O)O; βAla = NCCC(=O)O

These compounds were tested against Retinaldehyde dehydrogenase 3 (Homo sapiens) (UniProt P47895) (assay: qHTS for Inhibitors of the Aldehyde Dehydrogenase Family (ALDH1A3) Primary screen (AID 2061315)). Conditions: ALDH inhibition qHTS; series mostly up to 56 µM.

SMILES | Potency | activity change, negative = inhibition
CC1OC(OC2C(OC(=O)[C@]34CCC(C)(C)C[C@H]3C3=CCC5[C@@]6(C)CC[C@H](OC7OC(C(=O)O)C(O)C(O)C7O)C(C)(C)C6CC[C@@]5(C)[C@]3(C)CC4O)OC(CO)C2O)C(O)C(O)C1OC1OCC(O)C(O)C1O (stereo partly specified) | inactive | 
CC1(C)C2CC=C(COC3OC(COC4OCC(O)(CO)C4O)C(O)C(O)C3O)C1C2 (stereo unspecified) | inactive | 
COC(=O)C1=CO[C@@H](O[C@@H]2O[C@H](CO)[C@@H](O)[C@H](O)[C@H]2O)[C@@H]2C(C)CC(=O)[C@]12O (stereo partly specified) | inactive | 
COc1ccc(S(=O)(=O)n2cnc3cc(C)c(C)cc32)cc1 | inactive | 
CC1(C)SC2C(NC(=O)[C@H](C(=O)O)c3ccsc3)C(=O)N2C1C(=O)O (stereo partly specified) | inactive | 
O=C(O)/C=C/c1ccc(-c2ccc(O)c(C34CC5CC(CC(C5)C3)C4)c2)cc1 | inactive | 
C=C1CCC2C(C)(C(=O)O)CC(O)CC2(C)C1CC/C(C)=C/C(=O)O (stereo unspecified) | inactive | 
COC(=O)c1cc(CN2CCN(C(=N)N)CC2)cc(C(=O)N2CCN(C(=O)c3ccc(C(=N)N)cc3)CC2)c1 | inactive | 
CC1(C)CCCC2(C)C1CC(=O)C13CC(CCC12)C(O)(CO)C3 (stereo unspecified) | inactive | 
CCC(C)/C=C(C)/C=C/C1=CC2=C(Cl)C(=O)C(C)(OC(C)=O)C(=O)C2=CN1C(CC(=O)O)C(=O)O (stereo unspecified) | inactive | 
CCC(=O)O[C@]1(C(=O)CCl)[C@@H](C)C[C@H]2[C@@H]3C[C@H](F)C4=CC(=O)C=C[C@]4(C)[C@@]3(F)[C@@H](O)C[C@@]21C | inactive | 
C/C=C(/COC(=O)/C(C)=C/C)C(=O)OC(CC)c1ccc(OC)c(OC)c1 (stereo unspecified) | inactive | 
CC(C)(OC1OC(CO)C(O)C(O)C1O)C1CCC(O)(CO)C2CC(O)C(C)(O)C2C1 (stereo unspecified) | inactive | 
C[C@@H]1CC[C@]2(C(=O)O[C@@H]3O[C@H](CO)[C@@H](O)[C@H](O)[C@H]3O)CC[C@]3(C)C(=CCC4[C@@]5(C)C[C@@H](O)[C@H](O)C(C)(C)C5CC[C@]43C)C2[C@]1(C)O (stereo partly specified) | inactive | 
C/C=C/C=C/C(O)=C1\C(O)=C(C)C(=O)[C@@]2(C)OC(=O)[C@@](C)(NC(=O)/C=C/C(=O)O)[C@@H]12 | inactive | 
COc1cc(O)c2c(c1)C1=C[C@H](O)[C@@H](O)C[C@]1(C)OC2=O | inactive | 
C=C(C)C1CC[C@]2(C(=O)O)CC[C@]3(C(=O)O)[C@H](CCC4[C@@]5(C)CC[C@H](O)C(C)(C)C5CC[C@]43C)C12 (stereo partly specified) | inactive | 
Cc1cccc(C)c1-n1c(=O)c2cnc(Nc3ccc(N4CCN(C)CC4)cc3)nc2n2c3ccccc3nc12 | inactive | 
C=C1C(=O)O[C@@H]2/C=C(\C)C(=O)/C=C/[C@](C)(O)C[C@@H](OC(=O)C(C)C)[C@@H]12 | inactive | 
COc1c(C)c(OCC=C(C)C)cc2c1CNC2=O | inactive | 
CC(/C=C/C1=CC2=CC(=O)C(C)(O)C(O)C2=CO1)=C\C(C)CCO (stereo unspecified) | inactive | 
Fc1cccc(CN(C2=NCCN2)c2c(Cl)cccc2Cl)c1 | inactive | 
CCC(C)C1NC(=O)C2CCCN2C(=O)C(CC(O)CO)OC(=O)CCNC(=O)C(C)N(C)C(=O)C(C(C)C)N(C)C1=O (stereo unspecified) (cyclo([X10]PI[NMeV][NMeA][βAla]); configuration not given here) | inactive | 
O=C(O)c1ccc(O)c2ncc(N3CCCN(CCc4cccc5ccccc45)CC3)cc12 | inactive | 
C[C@@H]1O[C@@H](O[C@H]2[C@H](OC(=O)[C@]34CCC(C)(C)C[C@H]3C3=CCC5[C@@]6(C)CC[C@H](O[C@@H]7O[C@H](CO[C@@H]8OC[C@H](O)[C@H](O)[C@H]8O)[C@@H](O)[C@H](O)[C@H]7O)C(C)(C)C6CC[C@@]5(C)[C@]3(C)C[C@H]4O)OC[C@@H](O)[C@@H]2O)[C@H](O)[C@H](O)[C@H]1O[C@@H]1OC[C@H](O)[C@H](O[C@@H]2OC[C@@H](O)[C@H](O)[C@H]2O)[C@H]1O (stereo partly specified) |  | 8.01% [at 11.2 µM] (inactive)
CC(=O)O[C@@H]1[C@H](O[C@@H]2OC[C@](O)(CO)[C@H]2O)[C@@H](O[C@@H]2O[C@@H](C)[C@H](O)[C@@H](O[C@@H]3O[C@H](CO)[C@@H](O)[C@H](O)[C@H]3O)[C@H]2O)[C@H](OC(=O)[C@]23CCC(C)(C)C[C@H]2C2=CCC4[C@@]5(C)C[C@H](O)[C@H](O[C@@H]6O[C@H](C(=O)O)[C@@H](O)[C@H](O)[C@H]6O)[C@@](C)(C(=O)O)C5CC[C@@]4(C)[C@]2(C)CC3)O[C@@H]1C (stereo partly specified) |  | -13.4% [at 11.2 µM] (inactive)
